Experimental findings from PubChem BioAssay AID1240 (Sanford-Burnham Center for Chemical Genomics, 2008) are described below.

Structures are written as SMILES. Screen size: about 50,000 compounds; about 800 (1.6%) showed an effect of 50% or more. The sample holds strong results, similar compounds and a random draw of the others, so the mix is not that of the screen.

For the assay, the target named is Bcl-2-like protein 10 (Homo sapiens) (UniProt Q9HD36). As to the kind of experiment: TR3 peptide-Bcl-B binding displacers, biochemical primary FP assay, phenotype converters (AID 1240).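 Also: 0% = Bcl-B with tracer peptide and DMSO and 100% = tracer peptide lacking Bcl-B.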 The conditions noted are these: GST-Bcl-B / FITC-TR3 peptide fluorescence polarization; stronger effect = higher value; compound at 3.75 mg/L. (In fluorescence polarisation assays a small probe gives low polarisation when free and higher when bound to something large.)
Bcl-2-like protein 10 (Homo sapiens), sequence (Q9HD36 whole entry, looked up): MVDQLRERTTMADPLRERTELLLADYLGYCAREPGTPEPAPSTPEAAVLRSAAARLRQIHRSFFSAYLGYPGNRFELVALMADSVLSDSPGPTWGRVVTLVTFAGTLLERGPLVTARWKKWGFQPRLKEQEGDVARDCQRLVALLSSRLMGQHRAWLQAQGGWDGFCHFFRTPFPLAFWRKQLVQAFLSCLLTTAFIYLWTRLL
`CC(=O)NC1=NC(=O)/C(=C\c2ccc(I)o2)S1`: the displacement turned out to be 20.2%.

`C=CCN1C(=O)/C(=C\c2ccc(-c3cc(Cl)ccc3Cl)o2)SC1=S`: the displacement came out at 65.4%. `O=C(Cc1ccc([N+](=O)[O-])cc1)NCc1ccccn1`: the displacement was 14.1%. To `COC(=O)c1ccc(C(=O)OC)c(NC(=O)COc2ccccc2[N+](=O)[O-])c1` belongs 66.9%; to `CCC1=NN2C(=N)/C(=C/c3ccc(-c4ccc(Cl)cc4)o3)C(=O)N=C2S1`, 66.7%; to `CCCCc1ccc(-c2csc(/C(C#N)=C/c3ccc(O)c(OC)c3)n2)cc1`, 2.4%. To `COc1ccc(/C=C2\C(=O)NC(=O)N(c3cccc(Br)c3)C2=O)c(OC)c1` belongs 122%; to `Cc1cccnc1NC(=O)Nc1ccc(F)cc1`, 0.2%; to `COc1ccc(C2/C(=C(\O)c3ccc(Cl)cc3)C(=O)C(=O)N2c2cccnc2)c(OC)c1` (stereo unspecified), -7.1%. Regarding `Cc1ccc(C(=O)/C=C/Nc2ccc(Cl)c(Cl)c2)cc1`, the displacement came out at 126%. With `CC1CCN(C2=NC(=O)/C(=C/c3ccc(N(C)C)cc3)S2)CC1` the figure was 157%; with `COc1ccc(N(CC(=O)NCc2ccccc2)S(=O)(=O)c2ccc(C)cc2)cc1`, -1.4%. As for `O=C1c2ccccc2C(=O)c2c(NC(=O)C3CC4CCC3C4)cccc21` (stereo unspecified), the displacement is -7.7%. On to `Cc1ccc(-n2nc3cc(C)c(NC(=O)c4ccco4)cc3n2)cc1`, for which the displacement is 107%. `CCOC(=O)C1=C(C)NC(C)=C(C(=O)OCC)C1c1cccs1`: the displacement is -5.1%. With `CN(C)c1ccc(-c2nc3cc(NC(=O)c4cccc(Br)c4)ccc3o2)cc1` the figure was 62.5%; with `COc1cc(/C=C2/SC(=S)N(C)C2=O)ccc1OCCOc1ccc(Br)cc1`, 2.3%.

`CCOC(=O)c1ccc(-c2ccc(/C=C3/SC(=S)N(CC(=O)O)C3=O)o2)cc1`: the displacement was -83.7%. Consider `COc1ccccc1-c1coc2cc(OC(=O)c3ccc(Cl)cc3)ccc2c1=O`, for which the displacement amounted to -2%. With `Cc1cccc(-n2c(C)cc(C=C3C(=O)c4ccccc4C3=O)c2C)c1` the figure was 138%; with `COc1cccc(-c2nnc(NC(=O)/C=C/c3ccccc3)s2)c1`, 51.4%. With `O=[N+]([O-])c1ccc(N2CCOCC2)cc1NC1CC1` the figure was 4%; with `Cc1cc(C)nc(SCC(=O)N(c2ccccc2)c2ccccc2)n1`, -6.6%. With `O=c1[nH]c2ccc(Cl)cc2c(-c2ccccc2)c1N1CCOCC1` the figure was -27.7%.

Consider `COCCCNC(=O)/C(=C/c1ccc(-c2ccc(Br)cc2)o1)NC(=O)c1ccccc1`, for which the displacement stood at -6.6%. Consider `COc1ccc(C(=O)N2CCN(Cc3ccc4c(c3)OCO4)CC2)cc1OC`, for which the displacement came to 10.6%. In the case of `COc1ccc(N2C(=O)NC(=O)/C(=C\c3ccc(C)cc3)C2=O)cc1`, the displacement stood at -6%. Take `CCOC(=O)C(C(C)=O)c1cc(NS(=O)(=O)c2ccc(C)cc2)c2ccccc2c1NS(=O)(=O)c1ccc(C)cc1` (stereo unspecified): the displacement was 78.8%. With `CCOc1ccc(-c2nc(Cc3ccccc3OC)no2)cc1` the figure was -6.4%; with `CCCCc1ccc(-c2csc(/C(C#N)=C/c3ccc(OC)c(OC)c3)n2)cc1`, 4.8%; with `C=CCOc1ccc(/C=C2\C(=O)NC(=O)N(c3ccc(Cl)cc3)C2=O)cc1OCC`, -4%.

Take `COc1ccc(C(CC(=O)c2ccc(C)cc2)Nc2ccc(I)cc2)cc1OC` (stereo unspecified): the displacement amounted to -7%. For the compound `Cc1ccc(OCCCN2CCN(C)CC2)c(C(C)(C)C)c1`, the displacement is -8%. With `C=CCc1cccc2cc(C(=O)Nc3ccc(CC)cc3)c(=O)oc12` the figure was 8.6%; with `Cc1cc2nc(-c3ccc(NC(=O)COc4ccccc4[N+](=O)[O-])cc3)oc2cc1C`, -0.7%; with `CNS(=O)(=O)c1ccc(N/C=C(\C=O)c2nc3cc(Cl)ccc3o2)cc1`, 12.6%.

On to `O=C1OC(c2ccc(Br)cc2)=C/C1=C\C=C\c1ccccc1`, for which the displacement was -8.3%. To `CCOC(=O)C1=C(O)/C(=C/c2ccc(N(C)C)cc2)SC1=Nc1ccc([N+](=O)[O-])cc1` belongs 15.5%; to `CCOc1ccc(NC(=O)CC2S/C(=N\N=C\c3ccc(O)c(OC)c3)NC2=O)cc1` (stereo unspecified), 9.6%. Consider `O=C1c2ccccc2C(=O)c2c1c(Cl)c(Cl)c(Cl)c2N1CCCC1`, for which the displacement is 8%. With `O=[N+]([O-])c1ccc(-c2noc(-c3ccccc3Br)n2)cc1` the figure was 4.3%; with `CC(C)(CN1CCOCC1)NS(=O)(=O)c1ccc(Cl)cc1`, 7.4%; with `COc1ccccc1N1C(=O)NC(=O)/C(=C/c2ccc(OC)c3ccccc23)C1=O`, 5.3%. In the case of `CC1=C(C(=O)OC(C)C)C(c2ccc(F)cc2)C(C(=O)OC(C)C)=C(C)N1`, the displacement was determined as 54.7%. To `O=C(Nc1ccc(O)c(-c2nc3ccccc3o2)c1)c1cc2ccccc2o1` belongs -10.8%. With `Nc1c(C(=O)c2ccc(Cl)cc2)sc2nc(-c3ccccc3)ccc12` the figure was -3.6%.

As to `COC(=O)C1=C(C)N(c2ccc(C)c(C)c2)/C(=C/c2ccco2)C1=O`, the displacement is 8.8%.

As for `O=C(N/N=C/c1ccc([N+](=O)[O-])o1)c1ccc(Cl)c(Cl)c1`, the displacement was 19%. To `CN(C(=O)c1cccs1)c1ccccc1C(=O)O` belongs -1.3%. As for `CN(C)CCCNC(=O)/C=C/c1ccc(Cl)cc1`, the displacement is 14%. For the compound `Cc1cc(C)c(/C(O)=C/c2nc3ccccc3oc2=O)c(C)c1`, the displacement was 13.8%.

Regarding `Cc1ccc(NC(=O)c2cccc(C(=O)Nc3ccc(C)c(C)c3)c2)cc1C`, the displacement is -0.1%. In the case of `Cc1ccc(C(=O)N2C(C)CCCC2C)cc1[N+](=O)[O-]` (stereo unspecified), the displacement amounted to -4%. Regarding `O=C(c1cccc2ccccc12)N1CCN(c2nc3ccc([N+](=O)[O-])cc3s2)CC1`, the displacement came to 28.9%. Turning to `O=C1NCC(c2ccccc2)C1C(=O)N/N=C\c1cc([N+](=O)[O-])cc(Br)c1O` (stereo unspecified), the displacement is 5.6%.

In the case of `CC1=C(C(=O)OCCc2ccccc2)C(c2ccccc2OCc2ccccc2)C2=C(CCCC2=O)N1` (stereo unspecified), the displacement is -6%. To `COc1cc(C(=O)Nc2nc3ccc4ccccc4c3s2)cc(OC)c1OC` belongs 6.6%; to `COc1ccc(-c2ccc(/C=C/c3cc(C(F)(F)F)[nH]c(=O)n3)o2)c([N+](=O)[O-])c1`, 78.8%; to `Cc1ccc(/C(O)=C2\C(=O)C(=O)N(c3nncs3)C2c2cccc(Br)c2)cc1` (stereo unspecified), 18.7%.

On to `Cc1oc2c(CN3CC4(C)CC3CC(C)(C)C4)c(O)ccc2c(=O)c1-c1nc2ccccc2s1` (stereo unspecified), for which the displacement was 11.2%. Take `COc1ccc(/C=N\N2CCN(c3ccccc3)CC2)cc1`: the displacement stood at -0.3%. For `O=c1oc2c3c4c(cc2cc1CCO)CCCN4CCC3`, the displacement came to 75.8%. With `CC1=NN(c2ccc(S(N)(=O)=O)cc2)C(=O)/C1=C\c1ccc(-c2ccc(C)c(Cl)c2)o1` the figure was 4%.

As for `NC1=NC(=O)/C(=C\c2ccccc2Cl)S1`, the displacement was 13.2%. With `Cc1cc(C)nc(NS(=O)(=O)c2ccc(N/C=C\C(=O)c3cccs3)cc2)n1` the figure was 78.5%; with `COc1cc(/C=C(\C#N)c2ccc([N+](=O)[O-])cc2)c(OC)cc1Br`, 14.7%.

As for `O=C(/C=C\Nc1ccc(Br)cn1)c1ccc(Cl)cc1`, the displacement worked out at 61.9%. On to `O=C(N/N=C/c1ccc(Cl)cc1)c1ccc(O)cc1`, for which the displacement was determined as -1.1%.

With `Oc1cc(OCc2ccccc2Cl)ccc1-c1[nH]ncc1-c1ccccc1`, the displacement was 77.4%. To `O=C1OC(c2cccc(Cl)c2)=N/C1=C\c1ccccc1[N+](=O)[O-]` belongs 7%; to `N#C/C(=C/c1ccc(I)o1)c1ccc(Cl)cc1`, -24.1%; to `CCOC(=O)c1c(C)oc2cc(Br)c(OCC(=O)OCc3ccccc3)cc12`, 10.8%.

In the case of `Cc1c(Nc2nc3nonc3nc2Nc2cccc(Cl)c2)c(=O)n(-c2ccccc2)n1C`, the displacement amounted to 10%.

As for `CCCCc1c(C)nc2ccc(C(=O)O)cc2c1Cl`, the displacement stood at 1%. `N/C(Cc1cccc2ccccc12)=N\OC(=O)c1cccs1`: the displacement was determined as 98.4%. Take `COC(=O)c1ccc(NC(=O)CC2Sc3ccccc3NC2=O)cc1` (stereo unspecified): the displacement was 3.1%. With `CCOc1ccc(/C=C2\SC(=S)N(CCC(=O)N3CCN(C)CC3)C2=O)cc1` the figure was 1.2%; with `COc1c(Cl)cc(C(=O)Nc2cc(-c3nc4cc(Cl)ccc4o3)ccc2C)cc1Cl`, 7.7%; with `COc1cc(/C=C2\SC(=S)N(C)C2=O)cc(Br)c1O`, -47.9%.

In the case of `COc1ccc(/C=C2/C(=N)N3N=C(C(C)C)SC3=NC2=O)cc1OC`, the displacement is 133%. To `O=C(O)CN1C(=O)/C(=C\c2ccc(-c3ccccc3Cl)o2)SC1=S` belongs -121%; to `Cc1ccc(/C=C(\C#N)c2nn(-c3ccccc3)c(N)c2C#N)cc1`, 2.5%.

For the compound `COc1ccc(/C=C2\SC(=S)N(CCC(=O)Nc3ccccc3C)C2=O)cc1OC`, the displacement is 15.4%. To `Cc1nn(-c2ccccc2)c2sc(C(=O)N/N=C/c3cc4c(cc3[N+](=O)[O-])OCO4)cc12` belongs -1.4%. Regarding `CN1CCN(c2ccc3c4c(cccc24)C(=O)N(CCO)C3=O)CC1`, the displacement stood at 155%.

With `Cc1ccc(-c2ccccc2)n1-c1ccc(O)c(C(=O)O)c1`, the displacement stood at 20.4%. Turning to `O=[N+]([O-])c1ccccc1S(=O)(=O)NCc1ccc2c(c1)OCO2`, the displacement turned out to be -3.4%. Turning to `CSC(=O)NC1(Cc2ccc(O)cc2)CCCCC1`, the displacement was -4.1%. With `CCCC1=NN2C(=N)/C(=C/c3ccc(-c4ccccc4C(=O)OC)o3)C(=O)N=C2S1` the figure was -37%; with `C/C(=N\NC(=O)c1cc(C23CC4CC(CC(C4)C2)C3)[nH]n1)c1ccc(N)cc1`, -8.7%; with `Cc1ccc(-c2nc3ccccc3o2)cc1NC(=O)c1ccco1`, 3.1%. As for `O=C1CS/C(=N/N=C/c2ccc3c(c2)OCO3)N1`, the displacement was -8.7%. With `Cc1cc(/C=C2/NC(=O)NC2=O)c(C)n1-c1ccc(N2CCOCC2)cc1` the figure was -5.1%. For the compound `O=C1NC(=Nc2cccnc2)S/C1=C\c1ccc(F)cc1`, the displacement is 3.5%. For the compound `COC(=O)c1cc(C(=O)Nc2ccccn2)cc([N+](=O)[O-])c1`, the displacement was -1.3%.

Regarding `COc1ccc(/C=C2/SC(=Nc3ccc(F)cc3)NC2=O)c(OC)c1`, the displacement came to 11.6%. In the case of `CCC12C(=O)C(CC)(C(c3ccccc3)=C1c1ccccc1)C1C(=O)N(c3ccccc3[N+](=O)[O-])C(=O)C12` (stereo unspecified), the displacement turned out to be 2%. For `CC1=NN(c2ccc(C(=O)O)cc2)C(=O)/C1=C\c1ccc(O)cc1`, the displacement stood at -50.5%. With `O=C1OC(/C=C/c2ccccc2)=NC/1=C/c1cccc([N+](=O)[O-])c1` the figure was 98.4%; with `CC(C)CC(NC(=O)c1ccco1)C(=O)O` (stereo unspecified), 9.5%. For the compound `O=C1NC(=Nc2cccnc2)S/C1=C\c1cccc(F)c1`, the displacement was 146%.

On to `Cc1cc(/C=C2/NC(=S)NC2=O)c(C)n1-c1ccc(N2CCOCC2)cc1`, for which the displacement was -9%. To `O=C1CSC(c2cn(-c3ccccc3)nc2-c2ccc(Cl)cc2)N1Cc1ccccc1` (stereo unspecified) belongs -6.5%. With `CCOC(=O)C1=C(O)/C(=C\c2ccc(OCC)cc2)N=C1C` the figure was 18.1%. To `Cc1ccc(S(=O)(=O)N/N=C/c2ccc(-c3ccc([N+](=O)[O-])cc3Cl)o2)cc1` belongs -9.8%. `CC(=O)C1=C(O)C(=O)N(CCN2CCNCC2)C1c1cccc(F)c1` (stereo unspecified): the displacement is -17.2%.
